Compound activity deposited in PubChem by National Center for Advancing Translational Sciences (NCATS).
Bst PK mod = pyruvate kinase (B. stearothermophilus) modulation; purified pyruvate kinase, luminescence ATP production; ribose 5-phosphate activator present at AC10; Potency, µM; 51,000 tested, 1.2% active; AID 361; in the data active = potency below about 11 µM; inconclusive = mostly about 12 µM to 25 µM;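 the screen sought inhibitors and activators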;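 also: scaled between full activation by ribose 5 phosphate and full inhibition by luteolin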
Luciferase inh = blocks Photinus pyralis firefly luciferase activity; 72,000 tested, 2.2% active; AID 411; purified firefly luciferase, luminescence, 8 min; Potency, µM (titrated, usually from 57.1 µM), without a hit: at the top dose activity change, negative = inhibition, usual class: inhibitors; active = well fitted inhibition curve with a large enough effect; inconclusive = small, poorly fitted or top-dose-only effect; also: % is scaled to controls: 0 for no effect and ±100 for the full control effect; nearly all actives have a fitted effect of over 40% in size
Target sequence (P08659 whole entry, looked up): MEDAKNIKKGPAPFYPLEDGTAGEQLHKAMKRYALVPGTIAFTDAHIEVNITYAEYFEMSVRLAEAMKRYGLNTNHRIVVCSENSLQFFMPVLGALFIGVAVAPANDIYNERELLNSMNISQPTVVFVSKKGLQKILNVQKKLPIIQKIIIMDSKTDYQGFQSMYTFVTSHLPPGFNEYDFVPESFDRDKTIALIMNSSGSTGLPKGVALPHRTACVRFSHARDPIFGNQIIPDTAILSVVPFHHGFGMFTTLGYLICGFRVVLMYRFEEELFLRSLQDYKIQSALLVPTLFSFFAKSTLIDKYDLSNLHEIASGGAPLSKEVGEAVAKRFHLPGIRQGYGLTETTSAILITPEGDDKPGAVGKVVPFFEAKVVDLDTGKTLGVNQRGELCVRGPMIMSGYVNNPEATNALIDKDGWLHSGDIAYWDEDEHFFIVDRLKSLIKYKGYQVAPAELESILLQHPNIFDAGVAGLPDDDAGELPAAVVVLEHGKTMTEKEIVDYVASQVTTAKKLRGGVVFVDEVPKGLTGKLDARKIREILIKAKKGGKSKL
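Here, luciferase activity is measured as luminescence following an 8 min room-temperature reaction at 10 uM ATP, pH 7.2. Every library sample is titrated.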
GBA activity = alters purified human glucocerebrosidase activity | Potency, µM | 48,000 tested, 1.1% active | P04062 | purified enzyme, resorufin glucoside fluorescence (screen aimed at inhibitors), 20 min | AID 360; in the data active = potency below about 15 µM; inconclusive = mostly about 16 µM to 33 µM;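 also: the screen sought inhibitors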
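Wild-type enzyme at 0.2 nM final in 50mM citric acid/KH2PO4, 10mM sodium taurocholate, 0.01% tween-20, pH 5.9, with resorufin beta-D-glucopyranoside at 30 uM final. Compounds titrated, 20 min at RT, red fluorescence read; AC50 from titration.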
* hit, by the source's call; i = inactive; ? = inconclusive; . = no result given; [ ] = dose if it differs, or a comment. This is a sample that favours compounds with a hit; in the whole collection about 3.2% have one here. Potency is read from the fitted curve at half-maximal effect.

SMILES | Bst PK mod | Luciferase inh | GBA activity
Cc1ccccc1C(=O)Nc1ccc2c(c1)OCO2 | ? | 16µM* | >77
NC(=O)c1ncn([C@@H]2O[C@@H](CO)[C@@H](O)[C@H]2O)c1O | . | -2% | .
CCOC(=O)c1c(NC(=O)c2cc(C3CC3)on2)sc2c1CCCC2 | . | 1% | .
O=C(CN(C(=O)CNS(=O)(=O)c1ccccc1)c1ccc2c(c1)OCCO2)NCc1ccco1 | >57 | -1% | .
CC1(C)Cc2c(sc3c2C2=NCCN2C=N3)CS1 | >26 | 1%[25.5 µM] | .
O=C(c1cc2ccccc2o1)N1CCCCCC1 | >57 | -3% | >77
COc1ccccc1-c1noc(-c2ccco2)n1 | . | 20µM* | >77
Cc1ccc(C)c(S(=O)(=O)Nc2ccccc2C(=O)Nc2cc(C)on2)c1 | >57 | 1% | 4.8*
Cc1ccc2c(COn3nnc4ccc(S(=O)(=O)N(C)C)cc43)cc(=O)oc2c1C | >57 | -41% | 11*
CCn1c(/N=C/c2c[nH]c3ccccc23)nc2ccccc21 | 2.7* | 4µM* | ?
N[C@H](Cc1cccc(-c2ccccc2CP(=O)(O)O)c1)C(=O)O | . | 1% | .
CCC(=O)N(Cc1ccco1)c1nc(-c2ccccc2)cs1 | >57 | 2% | >77
Cc1cc(C(=O)NCCCn2ccnc2)sc1-c1ccccc1 | >57 | -4% | 11*
Cc1nc2cc(-c3ccccc3)ccc2o1 | . | 16µM* | >77
CC(=O)Nc1ccc(S(=O)(=O)Nc2cccc(N(C)S(C)(=O)=O)c2)cc1 | >57 | 1% | >77
Cc1cc(NC(=O)c2ccccc2NS(=O)(=O)c2c(C)c(C)cc(C)c2C)no1 | >57 | 4% | >77
COc1ccc(NC(=O)N2CC[C@@]3(CCCN(C(=O)c4c(C)noc4C)C3)C2)cc1 | . | 1%[11.4 µM] | .
CCn1nc(NC(=O)c2cccnc2)c2cc3ccccc3nc21 | >26 | -2%[25.5 µM] | .
Cc1cnc(CNc2nc(-c3cccc(NS(C)(=O)=O)c3)nc3ccccc23)cn1 | . | 0%[2.29 µM] | .
CCCn1nnc(NC(=O)c2ccco2)n1 | >57 | -5% | >77
O=C(/C=C/N1CCOCC1)c1cc2ccccc2o1 | . | 13µM* | .
COc1cccc(-c2nn3c(-c4cccc(C)c4)nnc3s2)c1 | . | -2% | >77
COCC(=O)N1CCC2(CCN(Cc3ccc(C#N)cc3)CC2)CC1 | . | 1%[11.4 µM] | .
O=S(=O)(c1ccccc1)N1CCC2(CCN(c3ncccn3)CC2)CC1 | . | 2%[11.4 µM] | .
COc1cc(SC)ccc1C(=O)Nc1ccc2c(c1)OCCO2 | . | 1.3µM* | .
SMILES | Bst PK mod | Luciferase inh | GBA activity
O=c1c(-c2ccc(F)cc2)nc2cnc(Nc3ccccc3)nc2n1C1CC1 | . | 0%[11.4 µM] | .
CCN(CC)c1ccc(NC(=O)c2ccco2)cc1 | ? | 10µM* | >77
COc1cc(-c2noc(-c3ccco3)n2)cc(OC)c1OC | >57 | -11% | i
Clc1ccc([C@@H](c2ccccc2Cl)C(Cl)Cl)cc1 | . | -5% | .
CN(Cc1nc2ccccc2n1C)S(=O)(=O)c1ccc(Cl)cc1 | >57 | -1% | >77
CCNc1ncc2nc(-c3ccc(F)cc3)c(=O)n(CCOC)c2n1 | . | 1%[11.4 µM] | .
CCN(CC)c1ccc(NC(=O)C(C)C)cc1 | >57 | -1% | >77
CN1CCN(c2ncc3nc(CCc4ccccc4)c(=O)n(C4CC4)c3n2)CC1 | . | 2%[11.4 µM] | .
C=CCNc1oc(-c2cccc3ccccc23)nc1C#N | >57 | -13% | >77
c1cncc(-c2cc(NCc3cccs3)ncn2)c1 | . | 2%[2.29 µM] | .
O=C(O)c1cc2ccccc2c(Cc2c(O)c(C(=O)O)cc3ccccc23)c1O | . | 2%[11.4 µM] | .
COCc1nnc(NC(=O)c2ccc(NC(=O)C(C)C)cc2)s1 | >57 | -2% | 0.54*
CCOc1ccc2nc(NC(=O)CS(=O)(=O)c3ccccc3)sc2c1 | >57 | -24% | ?
N#Cc1c(/N=C/c2cccs2)sc2c1CCC2 | ? | 10µM* | i
CCN1C(=O)[C@H]2[C@H]3[C@H](O)[C@H](O)C/C(=N/OC)[C@@H]3CC[C@@H]2C1=O | . | 2%[11.4 µM] | .
CSCc1nnc(NC(=O)c2ccc(S(=O)(=O)N(CC(C)C)CC(C)C)cc2)o1 | >57 | 1% | 6.8*
COC(=O)N1CCC2(CC1)CN(c1ccccn1)C2 | . | 0%[11.4 µM] | .
O=C(c1cc(-c2ccccc2O)on1)N1CCc2ccccc2C1 | . | -8% | .
CN(Cc1ccco1)c1nc(-c2cccc(C#N)c2)nc2ccccc12 | . | 1%[2.29 µM] | .
CCNc1ncc2nc(-c3cn(C)c4ccccc34)c(=O)n(C[C@H]3CCCO3)c2n1 | . | 1%[11.4 µM] | .
O=C(Nc1ncc2c(n1)CC(c1ccccc1)CC2=O)c1ccco1 (stereo not given) | >57 | 1% | >77
Cc1cccc2[nH]c(-c3ccc(NC(=O)c4ccco4)cc3)nc12 | ? | 16µM* | >77
COC(=O)N1CCC2(CCN(Cc3ccccc3OC)CC2)CC1 | . | 2%[11.4 µM] | .
Cc1ccc2[nH]c3c(c2c1)CCc1cn[nH]c1-3 | 8.7* | -6% | >77
CCOC(=O)CCN1C(=O)[C@H]2[C@H]3[C@H](O)[C@H](O)C/C(=N/O[C@@H]4O[C@@H](COC(C)=O)[C@@H](OC(C)=O)[C@@H](OC(C)=O)[C@H]4OC(C)=O)[C@H]3CC[C@@H]2C1=O | . | 1%[11.4 µM] | .
SMILES | Bst PK mod | Luciferase inh | GBA activity
CCOc1ccc2nc(N3CCC(C(=O)N4CCN(c5ccccn5)CC4)CC3)sc2c1 | . | 6.3µM* | .
OCCN1CCN(C(=S)c2ccc(Cl)c(Cl)c2)CC1 | . | -26% | 10*
COCC(=O)N1CCC2(CCCN(c3cccc(-c4ccccc4)c3)C2)CC1 | . | -1%[11.4 µM] | .
O=c1/c(=C/c2ccccn2)sc2nc3ccccc3n12 | . | 0.25µM* | .
COc1ccc(-c2coc3cc(O[C@@H]4O[C@@H](CO)[C@@H](O)[C@@H](O)[C@H]4O)cc(O)c3c2=O)cc1 | . | -1%[11.4 µM] | .
N#Cc1c(/N=C/c2ccco2)sc2c1CCCCC2 | 0.52* | 0.79µM* | >77
O=C(OCc1nc2ccccc2c(=O)[nH]1)c1cccs1 | >57 | 0% | >77
COc1ccc(COC(=O)N/N=C2/C[C@@H](O)[C@@H](O)[C@@H]3[C@@H]4C(=O)N(C(C)(C)C)C(=O)[C@H]4CC[C@H]23)cc1 | . | 0%[11.4 µM] | .
COc1ccc(OC)c(CN2CCN(C(=O)c3cccs3)CC2)c1 | >57 | 2% | >77
CCCn1c(=N)n(CC(O)COc2cccc(C)c2)c2ccccc21 (stereo not given) | >57 | -1% | 12*
Clc1ccc2nc(N3CCCCC3)[nH]c2c1 | i | 13µM* | .
CCCc1nc2ccccc2c(C(=O)OC2CCOC2=O)c1CC (stereo not given) | >57 | 1% | 12*
CN(C)c1ccc(-c2nc(Nc3ccncc3)c3ccccc3n2)cc1 | . | 0.4µM* | .
O=C(O)C(=O)/C=C(\O)c1ccc(Br)cc1 | . | 0%[11.4 µM] | .
c1ccc(CCc2nc(-c3cccnc3)no2)cc1 | >57 | -6% | >77
COc1ccc(-n2c(=O)c(-c3ccc(F)c(F)c3)nc3cncnc32)cc1 | . | 1%[11.4 µM] | .
Cc1ccccc1-c1n[nH]c(=S)o1 | >57 | 4% | >77
O=c1c(O)c(-c2ccc(O)c(O)c2)oc2ccccc12 | . | 0%[11.4 µM] | .
CC(=O)Nc1ccc(S(=O)(=O)N2CCN(c3cc(C)nc4ccccc34)CC2)cc1 | >57 | 2% | 11*
Cc1ccc(N2C(=O)c3ccc(N)cc3C2=O)cc1C | . | -23% | >77
CC(C)c1cc(C(F)(F)F)n2nc(C(=O)Nc3ccc4c(c3)OCO4)cc2n1 | . | 20µM* | >77
CCC(C)c1ccc(O)c(NC(=O)c2cccnc2)c1 (stereo not given) | >57 | 6% | >77
